From PubChem
RORgamma inh – ROR gamma (mouse) transcription inhibition; P51450; actives 5.4% (n = 310,000); Drosophila S2 Gal4-RORgamma UAS-luciferase reporter, 20 h; Potency, µM (series often up to 53.6 µM), usual class: inhibitors; AID 2551; note: nearly all actives have a fitted effect of over 60% in size
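Compounds are pin-transferred onto Drosophila Schneider cells expressing a copper-inducible Gal4–ROR gamma transactivation domain fusion. After 1 hr, copper sulfate is added to 700 uM final; luciferase is read 20 hr later.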
ALDH1A1 inh – ALDH1A1 (human) enzyme inhibition. P00352. Purified ALDH1A1, NADH fluorescence, propionaldehyde substrate. Potency, µM (titrated, usually from 75.3 µM), usual class: inhibitors. actives 7.3% (n = 220,000). AID 1030; active = well fitted inhibition curve with a large enough effect, not every such curve was filed as active; inconclusive = small, poorly fitted or top-dose-only effect, or another doubt; inactive = no such curve, though single readings can be large or run the other way
VP16 counter – Gal4-VP16 reporter inhibition counter-screen. Potency, µM (highest dose often 53.6 µM), actives largely listed as inhibitors. actives 3.5% (n = 310,000). Drosophila S2 Gal4-VP16 UAS-luciferase, luminescence, 20 h;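 note: Gal4-VP16 expression switched on by copper sulfate through the metallothionein promoter; nearly all actives have a fitted effect of over 50% in size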
Sfp inh – Sfp phosphopantetheinyl transferase inhibition. Biochemical Sfp PPTase activity, qHTS. Q9F4F7. Potency, µM, actives largely listed as inhibitors. AID 1490. actives 3.5% (n = 310,000);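 note: the enzyme is Sfp with the accession as filed and its product quenches rhodamine fluorescence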
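Step 1, compound plus 15 nM Sfp-PPTase, 15 min, room temperature. Step 2, add rhodamine-CoA (5 uM) and BHQ-2-YbbR (12.5 uM). Step 3, read 525/598 nm fluorescence at 0 and 30 min.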
PLK1 PBD inh – blocks phosphopeptide binding to human PLK1 polo-box domain | actives 2.8% (n = 360,000) | Potency, µM, usual class: inhibitors | Plk1 PBD binding of FITC phosphopeptide, fluorescence polarization | P53350 | AID 720504; note: series mostly up to about 57 µM; nearly all actives have a fitted effect of over 65% in size
Target sequence (P53350 whole entry, looked up, the tested form may be a part): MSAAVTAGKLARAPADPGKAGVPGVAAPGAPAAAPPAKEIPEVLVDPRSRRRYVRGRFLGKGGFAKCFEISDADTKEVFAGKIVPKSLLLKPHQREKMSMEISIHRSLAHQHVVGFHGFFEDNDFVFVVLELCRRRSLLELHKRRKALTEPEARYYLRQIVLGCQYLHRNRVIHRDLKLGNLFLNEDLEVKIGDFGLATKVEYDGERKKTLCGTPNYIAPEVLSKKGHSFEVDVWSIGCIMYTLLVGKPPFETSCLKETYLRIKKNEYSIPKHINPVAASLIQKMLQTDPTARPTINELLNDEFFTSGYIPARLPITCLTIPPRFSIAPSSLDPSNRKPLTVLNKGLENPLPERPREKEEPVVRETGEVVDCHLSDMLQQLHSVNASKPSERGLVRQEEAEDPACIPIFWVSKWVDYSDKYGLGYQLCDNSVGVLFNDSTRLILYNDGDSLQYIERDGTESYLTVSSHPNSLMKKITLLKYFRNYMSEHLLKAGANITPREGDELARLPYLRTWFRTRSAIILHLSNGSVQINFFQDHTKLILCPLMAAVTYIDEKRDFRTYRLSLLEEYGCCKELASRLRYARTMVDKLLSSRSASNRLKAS
Large screens that a line does not name were inactive. Rows were chosen to be rich in hits. Some 12% of all compounds tested hit in one or more screens of this group. Unless noted, calls come from the whole dose curve; as a rule, active = well fitted curve in the direction sought with a large enough effect; inconclusive = small, poorly fitted or top-dose-only effect, or another doubt; inactive = no such curve, though single readings can be large; an effect the other way counts as inactive or inconclusive.

COc1cccc(/C=N/Nc2nccnc2Cl)c1O	RORgamma inh 3.16µM, VP16 counter 7.08µM
CCN(CC)S(=O)(=O)c1cccc(C(=O)NCC2CCCCC2)c1	PLK1 PBD inh 24µM (no result: ALDH1A1 inh)
CC(=O)c1ccc(NC(=O)C(Cc2ccccc2)n2cccc2)cc1 (centres undefined)	PLK1 PBD inh 13µM (no result: ALDH1A1 inh)
CCc1ccccc1NC(=O)CN(c1cccc(OC)c1)S(C)(=O)=O	RORgamma inh inconclusive, PLK1 PBD inh 30µM
CC(=O)N(NC(=O)c1ccccc1Cl)C1CC(=O)N(c2ccc(C)cc2)C1=O (centres undefined)	none
COC(=O)C1=C(C)NC(=O)NC1c1cc(Cl)ccc1OC (centres undefined)	none (no result: VP16 counter)
C/C(CC(=O)Nc1cc(C)ccn1)=N\NC(=O)c1cccc(C)c1O	RORgamma inh 11µM, VP16 counter 5µM (no result: ALDH1A1 inh)
CC(C)n1cnc2c(=S)nc[nH]c21	ALDH1A1 inh inconclusive, Sfp inh 8.9µM
O=c1nc(N2CCOCC2)ccn1-c1nc(-c2ccccc2)sc1-c1ccccc1	RORgamma inh inconclusive, ALDH1A1 inh inconclusive, PLK1 PBD inh 30µM
c1ccc(-c2nc3c(ccc4ccccc43)[nH]2)nc1	RORgamma inh 0.35µM, ALDH1A1 inh inconclusive, VP16 counter 1µM
COc1cc(C)ccc1S(=O)(=O)NC(=O)C1(C)CCN1C(=O)Cc1ccccc1Cl (centres undefined)	none (no result: RORgamma inh, ALDH1A1 inh, VP16 counter, Sfp inh)
c1ccc(-c2nc(CSc3nnnn3-c3ccccc3)cs2)cc1	RORgamma inh inconclusive, ALDH1A1 inh 14.1µM
O=C(O)c1ncsc1-c1ccccc1	Sfp inh 25µM, PLK1 PBD inh 24µM (no result: ALDH1A1 inh)
O=C1NC[C@H](CCCCN2C[C@H](Cc3ccc(O)cc3)N(CCc3ccccc3)C(=O)C2=O)N(CC2CCCCC2)C1=O	none (no result: RORgamma inh, ALDH1A1 inh, VP16 counter, Sfp inh)
O=C(c1cc(-c2ccc(O)cc2)on1)N1CCN(c2ccccc2)CC1	PLK1 PBD inh 34µM (no result: ALDH1A1 inh)
Cc1cccc2sc(NC(=O)CNS(=O)(=O)c3ccc(Br)s3)nc12	RORgamma inh 11µM
CC(C)Sc1nc2c(c(=O)[nH]c(=O)n2C)n1CCc1ccccc1	ALDH1A1 inh inconclusive
O=C(OCC1CO1)C1CCCCC1C(=O)OCC1CO1 (centres undefined)	none (no result: Sfp inh, PLK1 PBD inh)
O=C(C1=NN[C@@H]2C(=O)N(c3ccccc3C(F)(F)F)C(=O)[C@H]12)c1ccc2ccccc2n1	none
CCOC(=O)C1=CCC(c2ccccc2Cl)N(S(=O)(=O)c2ccc(C)cc2)C1 (centres undefined)	none (no result: RORgamma inh, ALDH1A1 inh, VP16 counter, Sfp inh)
CC(C)=CCC/C(C)=C/CO/N=C1/C[C@@H](O)[C@@H](O)[C@@H]2[C@@H]3C(=O)N(c4cccc(Oc5ccccc5)c4)C(=O)[C@H]3CC[C@@H]12	Sfp inh inconclusive (no result: PLK1 PBD inh)
O=CN/N=C/c1c(O)ccc2ccccc12	RORgamma inh 0.79µM, VP16 counter 2.8µM (no result: ALDH1A1 inh)
O=c1c2ncn([C@@H]3O[C@@H]4COP(=O)(O)O[C@H]4[C@H]3O)c2nc2[nH]c(-c3ccccc3)cn12	none (no result: ALDH1A1 inh, PLK1 PBD inh)
CCCSC1=N/C(=C/c2ccsc2)C(=O)N1c1ccccc1	ALDH1A1 inh 14µM, VP16 counter inconclusive
COc1cnn(Cc2ccccc2)c(=O)c1SCc1ccccc1	PLK1 PBD inh inconclusive
O=C(O)[C@@H]1[C@H](C(=O)O)[C@H]2C(=O)C=C[C@H]1N2Cc1ccccc1	none (no result: RORgamma inh, VP16 counter, Sfp inh, PLK1 PBD inh)
CC(=O)OC1CCC2(C)C(CCC3(C)C2C(=O)C=C2C4CC(C)(C(=O)OCCN5CCCCC5)CCC4(C)CCC23C)C1(C)C (centres undefined)	none (no result: PLK1 PBD inh)
Cn1c(-c2ccccc2)c(Sc2ccccc2)c2cc(-c3ccc4[nH]ccc4c3)ccc21	none (no result: RORgamma inh, ALDH1A1 inh, VP16 counter, Sfp inh)
COCCCNc1c2c3c(cccc3[nH]c1=O)C(=O)c1ccccc1-2	ALDH1A1 inh inconclusive, Sfp inh 79µM, PLK1 PBD inh 0.38µM
CCC(CC)C(=O)N(c1ccc(F)cc1)C1C=CS(=O)(=O)C1 (centres undefined)	none
Cc1ccc(S(=O)(=O)Nc2nc3ccccc3nc2NCc2ccco2)cc1	RORgamma inh inconclusive, ALDH1A1 inh inconclusive, VP16 counter inconclusive, PLK1 PBD inh inconclusive
N#CC1=C(S)N(c2ccccc2)C(c2ccc(-c3cc(Cl)ccc3Cl)o2)NC1=O (centres undefined)	RORgamma inh 13µM, ALDH1A1 inh inconclusive, VP16 counter inconclusive, Sfp inh 28µM, PLK1 PBD inh inconclusive
O=C(CCc1nc2ccccc2c(=O)[nH]1)Nc1ccccc1N1CCCCC1	none (no result: RORgamma inh, ALDH1A1 inh, VP16 counter, Sfp inh)
CCOC(=O)OCC1OC(C#Cc2ccc(C(C)(C)C)cc2)C=CC1OC(=O)OCC (centres undefined)	none (no result: PLK1 PBD inh)
O=C(CSc1n[nH]c(-c2ccncc2)n1)Nc1ccc(F)cc1	none (no result: ALDH1A1 inh)
F[B-](F)(F)COc1ccccc1	none (no result: RORgamma inh, ALDH1A1 inh, VP16 counter, Sfp inh)
CN1/C(=C\C(=O)c2cncc(Br)c2)C(C)(C)c2ccccc21	VP16 counter 11µM
CN(C)CCNC(=O)c1cc2c(s1)-c1ccc(Cl)cc1SC2	RORgamma inh 10µM, VP16 counter inconclusive (no result: ALDH1A1 inh)
CSc1ccccc1NC(=O)NCCCl	none
COc1cccc(-c2nc(N(C)Cc3ccco3)c3ccccc3n2)c1	Sfp inh inconclusive (no result: PLK1 PBD inh)
O=C(Nc1ccc2c(c1)OCO2)c1cc(C2CCCCN2C(=O)c2ccccc2)on1 (centres undefined)	none (no result: RORgamma inh, ALDH1A1 inh, VP16 counter, Sfp inh)
COc1cc([N+](=O)[O-])ccc1-c1ccc(/C=N\n2cnnc2)o1	none (no result: ALDH1A1 inh)
O=C(CSc1nc2ccccc2s1)N/N=C/c1ccc(C(=O)O)cc1	none
N#C/C(=C(/O)c1ccccc1F)c1nc2cc(C(F)(F)F)ccc2s1	PLK1 PBD inh 27µM
Cc1cc(N/N=C/c2ccccc2F)nc(NCc2ccccc2)n1	Sfp inh inconclusive (no result: ALDH1A1 inh)
Cc1ccccc1N/C(=N/S(=O)(=O)c1ccccc1)c1ccc(F)cc1	PLK1 PBD inh 38µM (no result: ALDH1A1 inh)
CN(C)CCCSc1ccccc1NC(=O)/C=C\c1ccccc1	none (no result: PLK1 PBD inh)
CCN(c1ccccc1)S(=O)(=O)c1ccc(Cl)c(NC(=O)CN(C)C2CCN(C)CC2)c1	Sfp inh 79µM (no result: ALDH1A1 inh)
S=c1[nH]nc(Nc2ccc(Cl)cc2)s1	RORgamma inh inconclusive, Sfp inh inconclusive, PLK1 PBD inh 13.4µM (no result: ALDH1A1 inh)
NS(=O)(=O)c1ccc(-c2ccc(C=O)o2)cc1	none
COCCOc1ccc(C(F)(F)F)cc1Nc1nc2ccccc2o1	ALDH1A1 inh inconclusive, PLK1 PBD inh 6.7µM
O=C(N/N=C/c1ccc(F)cc1)c1ccccc1	none
C=CCn1c(-c2ccccc2OC)n[nH]c1=S	RORgamma inh 11µM, VP16 counter inconclusive
CCc1ccc(NC(=O)[C@H](NC(=O)[C@@H]2Cc3ccccc3CN2)c2ccccc2)cc1	PLK1 PBD inh 30µM (no result: ALDH1A1 inh)
